Assay results published in PubChem BioAssay AID1259318 (Sanford-Burnham Center for Chemical Genomics, 2017).
Hit rate of the full screen: of about 370,000 compounds, about 3,000 (0.81%) were called active. Only a selection was taken, and actives are over-represented in it overall. Values without a mark were called inactive.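 The calls were made as follows: active = activity above about 14% (limit read from the data; passing the limit was not always enough); inactive = the rest.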

These molecules were tested against Nuclear receptor subfamily 1 group D member 1 (Homo sapiens) (UniProt P20393) (assay: Rev-erbα–DNA interaction modulation – biochemical, FITC-DNA, fluorescence polarization, uHTS, primary screen (AID 1259318;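 also: 0% = DMSO wells with 35 nM protein and 100% = DMSO wells with 750 nM protein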)). Settings: Rev-erbα–FITC-DNA binding, 90 min, at 10 µM, stronger effect = higher value.
Sequence of Nuclear receptor subfamily 1 group D member 1 (Homo sapiens) (P20393 whole entry, looked up): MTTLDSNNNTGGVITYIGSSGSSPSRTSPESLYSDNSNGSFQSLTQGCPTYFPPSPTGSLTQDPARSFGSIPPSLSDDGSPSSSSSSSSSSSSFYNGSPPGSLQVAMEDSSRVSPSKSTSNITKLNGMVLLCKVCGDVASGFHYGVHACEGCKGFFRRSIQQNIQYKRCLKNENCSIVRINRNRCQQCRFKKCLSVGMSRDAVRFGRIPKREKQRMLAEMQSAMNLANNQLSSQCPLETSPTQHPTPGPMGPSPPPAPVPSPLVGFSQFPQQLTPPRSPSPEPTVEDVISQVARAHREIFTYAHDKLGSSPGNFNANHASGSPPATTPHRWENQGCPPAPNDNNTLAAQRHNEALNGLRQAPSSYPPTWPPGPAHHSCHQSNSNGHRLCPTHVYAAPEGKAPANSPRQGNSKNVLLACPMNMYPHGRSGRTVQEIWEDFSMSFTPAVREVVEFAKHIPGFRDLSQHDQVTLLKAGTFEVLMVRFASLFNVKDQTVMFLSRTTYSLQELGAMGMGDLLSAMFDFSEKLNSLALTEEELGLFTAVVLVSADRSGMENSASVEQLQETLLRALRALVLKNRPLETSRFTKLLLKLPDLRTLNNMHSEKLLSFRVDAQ

First: CCCCCCCCCCCCCCCCO
Second: CCOc1ccc(NC(=O)CN(C)C(=O)CCSc2ccc(F)cc2)cc1OCC
The activity of the first is higher: 2.41% for the first, -6.91% for the second.

First: CCNC(=O)C1(C)CCCN(C(=O)c2c(C)noc2C)C1 (centres undefined)
Second: Cc1ccc(-n2c(C)cc(/C=C(\C#N)C(=O)NCC3CCCO3)c2C)cc1 (centres undefined)
The activity of the first is lower: -9.88% for the first, -8.1% for the second.

First: NC(=O)C1CCN(Cc2nc3c(Br)cc(Br)cc3c(=O)[nH]2)CC1
Second: Cc1ccc2c(C(=O)CN3CCCC3)c(C)[nH]c2c1
The activity of the first is higher: -0.27% for the first, -0.66% for the second.

Compared with `CC(C)(C)c1ccc(S(=O)(=O)N2CCN(C(=O)c3ccc4c(c3)C(=O)N(Cc3ccncc3)C4=O)CC2)cc1`, `CC(=O)Nc1ccc(S(=O)(=O)N2CCN(S(=O)(=O)c3cccs3)CC2)cc1` is higher in activity: -6.31% for the first, -1.45% for the second.

Compared with `COc1cccc(NS(=O)(=O)c2ccc3[nH]cc(C(=O)NCCCOC(C)C)c(=O)c3c2)c1`, `CN(C)S(=O)(=O)c1ccc(N2CCCC2)c(C(=O)Nc2cccc(F)c2)c1` is higher in activity: 5.55% for the first, 6.34% for the second.

Going from `CN(C)S(=O)(=O)c1ccc(N2CCCC2)c(C(=O)NCc2ccccc2)c1` to `CCN(CC)S(=O)(=O)c1cccc(NC(=O)c2ccc(S(=O)(=O)N3CCCC3)cc2)c1`, the activity rises from 5% to 5.55%.

Compared with `CC(C)(C)NC(=O)C(c1cccnc1)N(C(=O)c1cnco1)c1ccc(C(C)(C)C)cc1` (centres undefined), `CC(C)(C)c1ccc(C(=O)Nc2cc(Cl)c(Br)cc2C(=O)O)cc1` is lower in activity: 0.3% for the first, -8.64% for the second.

Going from `COCCOC(=O)c1c(C)oc2cc(Br)c(OCC(N)=O)cc12` to `Cc1cc(=O)oc2c(C(=O)c3ccccc3)c(OCC(N)=O)ccc12`, the activity rises from -0.63% to 1.4%.

Compared with `Nn1c(SCC(=O)Nc2cccc3ccccc23)nnc1-c1cc(-c2ccc(F)cc2)n[nH]1`, `Cc1ccn2c(=O)nc(SCC(=O)NCc3ccc(F)cc3)nc2c1` is higher in activity: 0.84% for the first, 10.3% for the second.

First: Cc1ccn2c(=O)nc(SCC(=O)NCc3ccc4c(c3)OCO4)nc2c1
Second: O=C(Cn1c(=O)sc2ccccc21)Nc1ccc2c(c1)OCCO2
The activity of the first is lower: -6.16% for the first, 2.42% for the second.

Compared with `CC(O)COc1ccccc1` (centres undefined), `O=C1CN(C(=O)COc2c(Cl)cccc2Cl)c2ccccc2N1` is higher in activity: -2.15% for the first, -1.39% for the second.

Compared with `Cc1ccc(NS(=O)(=O)c2ccc(-c3ccc(=O)[nH]n3)o2)c(C)c1`, `Cc1ccc(S(=O)(=O)NCC(=O)N2CCN(c3ccccn3)CC2)cc1` is lower in activity: 1.28% for the first, -1.9% for the second.

Going from `N#C/C(=C\c1cccnc1)C(=O)Nc1ccc(SC(F)F)cc1` to `Cc1c(C=O)c2ccccn2c1C(=O)c1ccncc1`, the activity rises from -6.19% to -1.4%.

First: CN(C)CCc1c[nH]c2ccc(Cn3cncn3)cc12
Second: Cc1cc(Nc2cccc(C)c2C)n2ncnc2n1
The activity of the first is lower: -0.58% for the first, 0.88% for the second.

First: CS(=O)(=O)N(Cc1ccccc1)c1ccc(C(=O)NN=C2CCCCCC2)cc1
Second: O=C(CN1CCC(NC(=O)NCc2ccccc2)CC1)Nc1ccc2c(c1)OCCO2
The activity of the first is higher: 1.02% for the first, -2.38% for the second.

First: CCOC(=O)c1nnn2c1nc(N1CCN(c3ccccc3)CC1)c1ccccc12
Second: CN(C(=O)CSc1nnc(-c2n[nH]c3ccccc23)o1)c1ccccc1
The activity of the first is lower: -1.6% for the first, -0.39% for the second.

First: Cc1nc(Nc2ccccc2C)c2cnn(C)c2n1
Second: CCCOc1ccc(Oc2c(Cl)cnn(Cc3cccc4ccccc34)c2=O)cc1
The activity of the first is higher: 3.28% for the first, -0.89% for the second.

Compared with `CCN(CC(=O)Nc1c(F)cccc1F)C(=O)C1CCC1`, `CCOc1ccc(C)cc1S(=O)(=O)NC1CCCCCC1` is higher in activity: -2.66% for the first, 4.62% for the second.

First: COc1cc(C(=O)N2CCOCC2)cc(OC)c1OC
Second: COc1ccc(S(=O)(=O)N2CCSCC2)cc1
The activity of the first is higher: -1.7% for the first, -4.2% for the second.

Compared with `N#Cc1cccc(NC(=O)COC(=O)c2ccccc2C(=O)c2ccc(Cl)c([N+](=O)[O-])c2)c1`, `COc1ccc(CN2[C@@H](CC(=O)O)c3cc(F)ccc3S2(=O)=O)cc1` is lower in activity: 3.08% for the first, 1.62% for the second.

Going from `COc1ccc(S(=O)(=O)N2CCN(c3cnccn3)CC2)cc1` to `COc1ccc(-c2csc3ncnc(N4CCN(S(=O)(=O)c5cccc(F)c5)CC4)c23)cc1`, the activity rises from 0.63% to 3.12%.

Going from `COc1ccc(-c2csc3ncnc(Oc4ccc5c(C)cc(=O)oc5c4)c23)cc1` to `CC(C)(C)c1ccc(/C=C2\SC(=O)N=C2N)cc1`, the activity falls from 3.46% to 0.2%.

First: CCC1(C)CC(=O)NC1=O (centres undefined)
Second: C=CCn1c(CCNC(=O)c2cccs2)n[nH]c1=S
The activity of the first is lower: -6.13% for the first, -1.01% for the second.

Work on `CCC(C)[C@H]1O[C@]2(CC[C@@H]1C)C[C@@H]1C[C@@H](C/C=C(\C)[C@@H](O[C@@H]3C[C@H](OC)[C@H](O[C@H]4C[C@H](OC)[C@@H](O)[C@H](C)O4)[C@H](C)O3)[C@@H](C)/C=C/C=C3\CO[C@@H]4[C@H](O)C(C)=C[C@@H](C(=O)O1)[C@]34O)O2` (some centres undefined) yielded an activity of 6.63%.

In the case of `NC(N)=Nc1nc2ccc(Br)cc2c(=O)[nH]1`, the activity was 20.6% (active).
In the case of `CN(C)S(=O)(=O)c1ccc(N2CCCC2)c(C(=O)Nc2ccc(Br)cc2F)c1`, the activity was 23.1% (active).
With `CN1/C(=c2/s/c(=C3/C(=O)N(c4ccccc4)NC3=Nc3ccccc3)n(C)c2=O)C(C)(C)c2ccccc21` the activity was 42.5% (active).
For `CCOC(=O)c1c(C)oc2cc(Br)c(OCC(N)=O)cc12`, the activity was 27.8% (active).
In the case of `COc1ccc(C2=NN(C(=O)CSc3nc(=O)n4ccc(C)cc4n3)C(c3ccc(C)cc3)C2)cc1` (centres undefined), the activity was 37.8% (active).
In the case of `Cc1cc(/C=C(/C#N)C(=O)Nc2ccc(Cl)cc2)c(C)n1-c1cccnc1`, the activity was 23.3% (active).
For `Cc1ccc(S(=O)(=O)c2nnn3c2nc(N2CCN(c4ccccn4)CC2)c2ccccc23)cc1`, the activity was 87.8% (active).
In the case of `Cc1cccc(Nc2nc3c(S(=O)(=O)c4ccccc4)nnn3c3ccccc23)c1C`, the activity was 47.9% (active).
In the case of `COc1ccc(-c2csc3ncnc(N4CCN(S(=O)(=O)c5ccccc5C#N)CC4)c23)cc1`, the activity was 28.3% (active).
In the case of `COc1ccc(S(=O)(=O)N2CCN(c3ncnc4c(-c5ccccc5)nsc34)CC2)cc1`, the activity was 27.5% (active).
`C=CCn1c(=NC(=O)c2ccc(S(=O)(=O)N3CCCC3)cc2)sc2cc(NC(C)=O)ccc21` was tested, and the activity was 51.5% (active).
`C=CCn1c(=NC(=O)c2cccs2)sc2cc(NC(C)=O)ccc21` was tested, and the activity was 31.9% (active).
